“And” between values parts separate entries of the source, which are not always exact repeats. Identical values can stand only once. Results filed as inconclusive are left out. The source made the active and inactive calls. Calls follow the shape of the dose curve; as a rule, active = well fitted inhibition curve with a large enough effect; inconclusive = small, poorly fitted or top-dose-only effect; inactive = flat fitted curve, though single readings scatter. Numbered stars: 1 amine (or outer) side, 2 acyl side, 3 side chain; on linkers, the order of the positions; unused ones are H or OH. Bridge positions count the residues as written; N and C are the ends. Square brackets hold non-standard residues; d marks the D form. Peptide text beside a SMILES is read from it. I, II: the chains in the order shown. Actinocin(9to1) = Cc1c2oc3c(C)ccc(C(=O)[*:1])c3nc-2c(C(=O)[*:2])c(N)c1=O; NMeV = CN[C@H](C(=O)O)C(C)C; Sar = CNCC(=O)O
What was measured:
P94_40 = test: qHTS profiling for inhibitors of Plasmodium falciparum proliferation (AID 504749); conditions: P. falciparum in erythrocytes, SYBR Green DNA, 72 h; series mostly up to 28.7 µM
How it was run: (§1)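 Three-day growth assay of blood-stage parasites in erythrocytes (0.3% parasitemia, 2.5% hematocrit) at 37 C, 5% CO2, quantified by SYBR Green DNA staining after overnight detergent lysis.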

PAD = test: as above; conditions: P. falciparum in erythrocytes, SYBR Green DNA, 72 h; series mostly up to 28.7 µM
How it was run: as §1

PC15 = test: as above; conditions: P. falciparum in erythrocytes, SYBR Green DNA, 72 h; series mostly up to 28.7 µM
How it was run: as §1

PC26 = test: as above; conditions: P. falciparum in erythrocytes, SYBR Green DNA, 72 h; series mostly up to 28.7 µM
How it was run: as §1

PC49 = test: as above; conditions: P. falciparum in erythrocytes, SYBR Green DNA, 72 h; series mostly up to 28.7 µM
How it was run: as §1

SC27B = test: as above; conditions: P. falciparum in erythrocytes, SYBR Green DNA, 72 h; series mostly up to 28.7 µM
How it was run: as §1

TAB109 = test: as above; conditions: P. falciparum in erythrocytes, SYBR Green DNA, 72 h; series mostly up to 28.7 µM
How it was run: as §1

TAB113 = test: as above; conditions: P. falciparum in erythrocytes, SYBR Green DNA, 72 h; series mostly up to 28.7 µM
How it was run: as §1

TAB165 = test: as above; conditions: P. falciparum in erythrocytes, SYBR Green DNA, 72 h; series mostly up to 28.7 µM
How it was run: as §1

W2 = test: as above; conditions: P. falciparum in erythrocytes, SYBR Green DNA, 72 h; series mostly up to 28.7 µM
How it was run: as §1

CRL-7250 = normal cell line; test: Cytotoxic Profiling of Annotated Libraries Using Quantitative High-Throughput Screening (AID 1296008); conditions: Five cell lines viability, CellTiter-Glo ATP luminescence, 48-72 h; max response: stronger effect = lower value; as to max response: % is scaled to controls: 0 for no effect and ±100 for the full control effect
How it was run: (§2)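 Cytotoxicity was measured as CellTiter-Glo ATP luminescence, read after 10 min at room temperature. Compound treatment of the cells lasted 48 or 72 hr at 37 degrees Celsius in a qHTS format.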

HaCat [1] = test: as above; conditions: Five cell lines viability, CellTiter-Glo ATP luminescence, 48-72 h; max response: stronger effect = lower value
How it was run: as §2

KB-3-1 = test: as above; conditions: Five cell lines viability, CellTiter-Glo ATP luminescence, 48-72 h; max response: stronger effect = lower value
How it was run: as §2

NIH3T3 = test: as above; conditions: Five cell lines viability, CellTiter-Glo ATP luminescence, 48-72 h; max response: stronger effect = lower value
How it was run: as §2

MCC-13 = test: qHTS assay to identify novel small-molecules to repurpose for Merkel cell carcinoma treatment (AID 1296009); conditions: MCC and control cell lines, CellTiter-Glo viability, 72 h; series mostly up to 46 µM
How it was run: (§3)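 After compound transfer in DMSO, plates were kept 72 hr at 37 degree celsius. Luminescent ATP signal from CellTiter-Glo served as viability measure, normalized against DMSO and no-cell controls.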

MCC-26 = test: as above; conditions: MCC and control cell lines, CellTiter-Glo viability, 72 h; series mostly up to 46 µM
How it was run: as §3

MKL-1 = test: as above; conditions: MCC and control cell lines, CellTiter-Glo viability, 72 h; series mostly up to 46 µM
How it was run: as §3

HEK293 = test: Cytotoxic Profiling of Annotated Libraries Using Quantitative High-Throughput Screening (AID 1296008); conditions: Five cell lines viability, CellTiter-Glo ATP luminescence, 48-72 h; max response: stronger effect = lower value; as to max response: % is scaled to controls: 0 for no effect and ±100 for the full control effect
How it was run: as §2

HACAT [2] = test: qHTS assay to identify novel small-molecules to repurpose for Merkel cell carcinoma treatment (AID 1296009); conditions: MCC and control cell lines, CellTiter-Glo viability, 72 h; at 44.8 µM (top of the series) unless noted
How it was run: as §3
Also: nearly all actives have a fitted effect of over 60% in size.
Potency is read from the fitted curve at half-maximal effect.

C[C@H]1C[C@H]2[C@@H]3CCC4=CC(=O)C=C[C@]4(C)[C@@]3(Cl)[C@@H](O)C[C@]2(C)[C@@]1(O)C(=O)CO
inactive: Potency (P94_40) | Potency (PAD) | Potency (PC15) | Potency (PC26) | Potency (PC49) | Potency (SC27B) | Potency (TAB109) | Potency (TAB113) | Potency (TAB165) | Potency (W2) | outcome (CRL-7250) | max response (HaCat [1]) -6.93% | max response (KB-3-1) 6.92% | max response (NIH3T3) -12.3% | Potency (MCC-13) | Potency (MCC-26) | Potency (MKL-1)

COc1cc2c(cc1OC)[C@@H]1CC(=O)[C@@H](CC(C)C)CN1CC2
inactive: max response (CRL-7250) -4.44% | max response (HaCat [1]) -0.956% | max response (KB-3-1) 20.8% | outcome (NIH3T3) | Potency (MCC-13) | Potency (MCC-26) | Potency (MKL-1)

C=C(CC)C(=O)c1ccc(OCC(=O)O)c(Cl)c1Cl
active: Potency (TAB113) 14.1 µM | Potency (TAB165) 12.6 µM | Potency (MKL-1) 8.41 µM
inactive: max response (CRL-7250) -16.5% | max response (HaCat [1]) -11.5% | max response (KB-3-1) -0.176% | max response (NIH3T3) -16.2% | Potency (MCC-26)

C/C=C(/C(=C/C)c1ccc(O)cc1)c1ccc(O)cc1
inactive: max response (CRL-7250) 1.03% | max response (HaCat [1]) -0.716% | max response (KB-3-1) -11.5% | Potency (MCC-13) | Potency (MCC-26) | Potency (MKL-1)

COc1cccc2c1C(=O)c1c(O)c3c(c(O)c1C2=O)C[C@@](O)(C(C)=O)C[C@@H]3O[C@H]1C[C@H](N)[C@H](O)[C@H](C)O1
active: Potency (P94_40) 3.55 µM | Potency (PAD) 4.47 µM | Potency (PC15) 10 µM | Potency (PC26) 5.36 µM | Potency (PC49) 7.08 µM | Potency (SC27B) 5.01 µM | Potency (TAB109) 3.55 µM | Potency (TAB113) 5.01 µM | Potency (TAB165) 2.24 µM | Potency (W2) 1.35 µM | Potency (CRL-7250) 0.075 µM | Potency (HEK293) 47.3 nM | Potency (NIH3T3) 0.133 µM | Potency (MCC-13) 1.06 µM | Potency (MCC-26) 0.944 µM | Potency (MKL-1) 0.0237 µM

Cc1c2oc3c(C)ccc(C(=O)N[C@@H]4C(=O)N[C@H](C(C)C)C(=O)N5CCC[C@H]5C(=O)N(C)CC(=O)N(C)[C@@H](C(C)C)C(=O)O[C@@H]4C)c3nc-2c(C(=O)N[C@@H]2C(=O)N[C@H](C(C)C)C(=O)N3CCC[C@H]3C(=O)N(C)CC(=O)N(C)[C@@H](C(C)C)C(=O)O[C@@H]2C)c(N)c1=O (I: T[dV]P[Sar][NMeV] / II: T[dV]P[Sar][NMeV]; ester I:1-I:C, II:1-II:C; linker I:N-II:N via Actinocin(9to1))
active: Potency (P94_40) 0.0045 µM | Potency (PAD) 0.005 µM | Potency (PC15) 0.0112 µM | Potency (PC26) 0.0054 µM | Potency (SC27B) 0.0063 µM | Potency (TAB109) 0.004 µM | Potency (TAB113) 0.0063 µM | Potency (TAB165) 0.0045 µM | Potency (W2) 0.0054 µM | Potency (CRL-7250) 0.0042 µM | Potency (HEK293) 2.1 nM | Potency (HaCat [1]) 0.0188 µM | Potency (KB-3-1) 0.0206 µM | Potency (MCC-13) 0.0335 µM

CN(C/C=C/c1ccccc1)Cc1cccc2ccccc12
active: Potency (CRL-7250) 26.6 µM | Potency (HaCat [1]) 21.1 µM
inactive: max response (KB-3-1) 4.5% | Potency (MCC-13) | Potency (MCC-26) | Potency (MKL-1)

CCCCCC=CCC=CCCCCCCCC(=O)OCC
inactive: Potency (P94_40) | Potency (PAD) | Potency (PC15) | Potency (PC26) | Potency (PC49) | Potency (SC27B) | Potency (TAB109) | Potency (TAB113) | Potency (TAB165) | Potency (W2) | max response (CRL-7250) -11.8% | outcome (HaCat [1]) | max response (KB-3-1) -4.13% | outcome (NIH3T3) | outcome (HACAT [2]) | Potency (MCC-13)

CN(C)C(=S)SC(=S)N(C)C
active: Potency (P94_40) 11.2 µM | Potency (PAD) 5.01 µM | Potency (TAB113) 11.2 µM | Potency (TAB165) 11.2 µM | Potency (W2) 9.53 µM | Potency (CRL-7250) 8.41 µM | Potency (HEK293) 5960 nM | Potency (NIH3T3) 2.66 µM | Potency (MCC-13) 2.99 µM
inactive: max response (KB-3-1) 31.5%

Cc1ccccc1C(=O)Nc1ccc(C(=O)N2CCCC(N(C)C)c3ccccc32)cc1 (stereo not given)
active: Potency (CRL-7250) 23.7 µM | Potency (HEK293) 3.35 µM and 5.8 µM | Potency (KB-3-1) 7.31 µM | Potency (NIH3T3) 9.44 µM
inactive: Potency (MCC-13) | Potency (MCC-26) | Potency (MKL-1)

CCCCCCCCCCCCCCCC[N+](C)(C)CC
active: Potency (P94_40) 3.98 µM | Potency (PAD) 8.91 µM | Potency (PC15) 8.91 µM | Potency (PC26) 5.36 µM | Potency (SC27B) 5.62 µM | Potency (TAB109) 4.47 µM | Potency (TAB113) 5.01 µM | Potency (TAB165) 4.47 µM | Potency (W2) 3.79 µM | Potency (CRL-7250) 6.68 µM | Potency (HEK293) 2990 nM | Potency (HaCat [1]) 5.96 µM | Potency (MKL-1) 0.119 µM

From PubChem BioAssay (NCATS)
